A selection: hits, their analogues and other compounds. The true share with any hit is near 8.1%.
KB-3-1 tox – qHTS assay for MDR1-selective chemotherapeutics: Primary screen using the parental adenocarcinoma cell KB-3-1; Potency, µM (titrated, usually from 46.1 µM), actives largely listed as cytotoxic; KB-3-1 viability, CellTiter-Glo ATP luminescence, 72 h; AID 1347075, 2019; actives 1.4% (n = 400,000); also: % is scaled to controls: 0 for no effect and ±100 for the full control effect; nearly all actives have a fitted effect of over 60% in size
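Viability of parental KB-3-1 cells, measured by CellTiter-Glo luminescence, followed a 72 h incubation at 37 °C with pinned compounds in phenol-red-free DMEM containing 10% FBS.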
SW480 rereplic – A quantitative high throughput screen for small molecules that induce DNA re-replication in SW480 colon adenocarcinoma cells; Potency, µM (top dose mostly 46.1 µM), without a hit: top-dose re-replication activation, hits mostly activators; actives 1.8% (n = 340,000); SW480 DNA re-replication, Hoechst DNA content imaging, 48 h; also: % of control where 0% means no effect; nearly all actives have a fitted effect of over 55% in size
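First, 250 cells per well were seeded. Next, compound or vehicle (23 nL) was pinned in, plates sat 48 hr at 37 C. Finally Hoechst was added for 40 min before fluorescence scanning.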
ELG1 repair inh – qHTS screen for small molecules that inhibit ELG1-dependent DNA repair in human embryonic kidney (HEK293T) cells expressing luciferase-tagged ELG1; HEK293T ELG1-luciferase reporter, luminescence, 16 h; DNA damage induced by 5-fluorouridine; Potency, µM (highest dose often 46.1 µM), for the others: top-dose activity change, negative = inhibition, most hits filed as inhibitors; actives 2.3% (n = 330,000); AID 504467, 2011; also: % is scaled to controls: 0 for no effect and ±100 for the full control effect; nearly all actives have a fitted effect of over 55% in size
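HEK293T cells expressing luciferase-tagged ELG1 (2,000/well) received 5-Fluorouridine plus compound or DMSO for 16 hr at 37 °C. Luciferase was read by ONE-Glo luminescence after 30 min at room temperature.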
MCF10A rerep – A quantitative high throughput screen for small molecules that induce DNA re-replication in MCF 10a normal breast cells | MCF 10A DNA re-replication, Hoechst nuclear intensity, 48 h | Potency, µM (titrated, usually from 46.1 µM), for inactives: at the highest dose activity, positive = re-replication, hits mostly activators | actives 2.9% (n = 350,000) | AID 624296, 2012; also: % of control where 0% means no effect; nearly all actives have a fitted effect of over 50% in size
KB-V1 MDR tox – qHTS assay for MDR1-selective chemotherapeutics: Primary screen using the drug-selected MDR subline cells KB-V1; KB-V1 MDR cells viability, CellTiter-Glo, 72 h; Potency, µM (highest dose often 46.1 µM), hits mostly cytotoxic; actives 3.4% (n = 400,000); AID 1347076, 2019; also: % is scaled to controls: 0 for no effect and ±100 for the full control effect; nearly all actives have a fitted effect of over 60% in size
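Following 72 h at 37 degrees C with compound, KB-V1 cell viability was read by CellTiter-Glo luminescence, medium being phenol-red-free DMEM plus 10% FBS; concentration-response parameters came from normalized, curve-fitted qHTS data.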
* = called active by the depositor; i = inactive; ? = inconclusive; . = no result shown; [ ] = another dose, or the depositor's remark. Calls follow the shape of the dose curve; as a rule, active = well fitted curve in the direction sought with a large enough effect; inconclusive = small, poorly fitted or top-dose-only effect, or another doubt; inactive = no such curve, though single readings can be large; an effect the other way counts as inactive or inconclusive. Potency is read from the fitted curve at half-maximal effect.

SMILES	KB-3-1 tox	SW480 rereplic	ELG1 repair inh	MCF10A rerep	KB-V1 MDR tox
COc1cccc(/C=N/Nc2cc(-n3nc(C)cc3-c3ccccc3)ncn2)c1O	?	?	5.17µM*	3.66µM*	?
CC(=O)Nc1ccc2nc(CN3CCC(CO)(CCc4ccccc4)CC3)ccc2c1	i	0.2%	4.7%	18.4µM*	i
COc1ccccc1NC(=O)C1CCN(C(=O)NCc2ccccc2)CC1	i	1.1%	0.6%	-2.4%	i
COc1ccc(CNC(=O)c2c(O)nc3c(C)cccn3c2=O)cc1	i	.	.	.	?
O=C(Cc1ccc([N+](=O)[O-])cc1)N1N=C2CCCCC2C1(O)C(F)(F)F (stereo not drawn)	i	17.2%	-49.7%	-15.1%	?
Cc1onc(-c2ccccc2)c1C(=O)Nc1nc2c(s1)C(=O)CC(C)(C)C2	i	-2.8%	-14.7%	?	?
CC(=O)NC(c1ccc(C(C)C)cc1)c1c(O)ccc2ccccc12 (stereo not drawn)	i	?	.	18.4µM*	i
O=C(/C=C/c1ccco1)N(Cc1ccccc1)C1CCS(=O)(=O)C1 (stereo not drawn)	i	14.6µM*	?	0.2%	i
CCC(=O)c1ccc(OCCn2cncn2)cc1	i	-5.5%	6.8%	-13.4%	i
S=C(NCc1ccccc1)NCc1ccc(Cl)cc1	i	1.5%	2.2%	3.9%	i
CCN(CC)S(=O)(=O)c1cccc(NC(=O)C2SC(=Nc3ccc(C)cc3C)C(C(=O)NCC3CCCO3)=C2N)c1 (stereo not drawn)	?	?	?	?	20.6µM*
Cc1cc(Cl)ccc1-n1c(-c2cccnc2)n[nH]c1=S	i	18.7%	8.0%	4.2%	i
N#Cc1c(-c2ccccc2)nc(SCC(=O)N2c3ccccc3Sc3ccccc32)[nH]c1=O	i	9.5%	-0.9%	20.6µM*	i
Cc1cccc(Nc2cc(C)c3c(O)cccc3n2)c1C	?	20.6µM*	-9.5%	?	i
O=C(C1CCCN(S(=O)(=O)c2ccc(Br)s2)C1)N1CCN(c2ccccc2)CC1 (stereo not drawn)	i	-28.1%	14.6µM*	?	i
Cc1c(Cl)cccc1-c1ccc(C(=O)N2CCN(c3ccc([N+](=O)[O-])cc3)CC2)o1	i	-0.1%	16.4µM*	6.5%	i
O=C(NCC1CCCO1)C(c1cccs1)N(Cc1ccccc1)C(=O)c1ccc(-c2ccccc2)[nH]1 (stereo not drawn)	i	24.7%	?	26.1%	3.66µM*
CNC(=S)N1CCN(c2cccc(OC)c2)CC1	i	-3.2%	8.5%	-1.4%	i
O=C(c1ccncc1)N(c1ccc2oc3c(c2c1)CCCC3)S(=O)(=O)c1cccc([N+](=O)[O-])c1	i	0.1%	1.9%	?	i
COc1ccc(N2C(=O)c3ccc(C(=O)Nc4ccccc4O)cc3C2=O)cc1	i	-40.7%	-1.4%	2.91µM*	?
O=C(CSc1nc2nn(-c3ccccc3)c(=O)c-2c2n1CCCCC2)c1ccc(O)c(O)c1	?	?	18.3µM*	7.3%	?
Cc1cccc2cc3c(nc12)SC(=NCC1CCCO1)N(Cc1ccco1)C3 (stereo not drawn)	i	5.8µM*	?	?	i
Cc1c(C(=O)N(CCO)Cc2ccccc2)oc2c(F)cccc12	i	-65.9%	?	0.731µM*	i
OCCCNc1c2ccccc2nc2ccccc12	8.2µM*	?	?	-4.7%	?
CCN1/C(=C/c2sc(-c3ccccc3C)c[n+]2C)Sc2ccccc21	0.411µM*	?	?	20.6µM*	?
SMILES	KB-3-1 tox	SW480 rereplic	ELG1 repair inh	MCF10A rerep	KB-V1 MDR tox
CNc1nc(SCc2ccccc2Cl)nc2c1CCCC2	i	-0.1%[9.22 µM]	?	18.4µM*	?
CC1CN(c2nc3ccccc3nc2NS(=O)(=O)c2ccccc2)CC(C)O1 (stereo not drawn)	i	0.2%	8.7%	-30.5%	i
CC1CCCCN1S(=O)(=O)c1ccc(C(=O)Nc2nnc(C3CC3)o2)cc1 (stereo not drawn)	?	?	-12.2%	15.8%	?
COc1ccc(OC)c(-c2cc(C(=O)Nc3c(C)n(C)n(-c4ccccc4)c3=O)no2)c1	i	3.0%	-3.2%	16.0%	23.1µM*
CCSc1nnc(NC(=O)C2Cc3ccccc3CN2S(=O)(=O)CC)s1 (stereo not drawn)	i	12.1%	?	-2.2%	i
C[C@@H]1CN([C@H](C)CO)C(=O)c2cc(NC(=O)Nc3ccc(C(F)(F)F)cc3)ccc2O[C@H]1CN(C)S(=O)(=O)c1ccc(Cl)cc1	i	4.9%	?	-19.9%	i
COc1cccc(-c2csc(N3CCN(C(=S)Nc4ccccc4Cl)CC3)n2)c1	i	0.0%	2.8%	-2.9%	i
CN(Cc1ccccc1)C(=O)COC(=O)c1cc([N+](=O)[O-])ccc1N1CCOCC1	i	-4.8%	-1.0%	-1.5%	?
CCc1ccc(OCCCC(=O)NCc2ccco2)cc1	i	-118.8%	5.1%	10.5%	i
CCOc1ccc(CCNC(=O)C2CCN(S(=O)(=O)c3ccc(C)cc3)CC2)cc1OCC	i	?	?	-2.7%	i
Cc1noc(C)c1S(=O)(=O)Nc1ccccc1N1CCOCC1	i	-8.0%	3.0%	0.2%	i
c1ccc(CNc2nnnn2-c2ccccc2)cc1	?	-2.7%	?	13.6%	20.6µM*
COc1cccc(C(=O)NCCS(=O)(=O)NCc2ccco2)c1	i	-293.7%	4.1%	-0.4%	i
